Over roughly 1,100 compounds, “Renilla luciferase signal (cell health) relative to plate median” has its median near 0.97; the highest 2% begin near 1.6. For the sample, the highest values were picked, then their nearest neighbours and some compounds at random.
Test system: HEK293T (UBE3A T485A transfected, BAR Wnt reporter)
Experiment: Renilla luciferase signal (cell health) relative to plate median (fold (linear ratio)); higher = higher Renilla signal
Conditions: 24 h
Method in brief: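 Chemicals were robotically dosed at 0.01–100 uM for 24 h onto HEK293T cells, starting four hours after transfection with a BAR firefly luciferase Wnt reporter, TK-Renilla and an expression plasmid. The cells had been plated at 4500 cells/well in DMEM with 10% FBS at 37°C and 5% CO2. Following a Dual-Glo luciferase readout, the firefly/Renilla ratio served as the Wnt activity measure and raw Renilla as the cell health measure, both median-centred on each plate. Each value is the mean of four biological replicates.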

| SMILES | Renilla luciferase signal (concentration: 0.01 uM) | Renilla luciferase signal (concentration: 0.1 uM) | Renilla luciferase signal (concentration: 1 uM) | Renilla luciferase signal (concentration: 10 uM) | Renilla luciferase signal (concentration: 100 uM) |
| --- | --- | --- | --- | --- | --- |
| CCOC(=O)C(Cl)Cc1cc(-n2nc(C)n(C(F)F)c2=O)c(F)cc1Cl (stereo not drawn) [Carfentrazone-ethyl] | 0.995 | 1.11 | 0.895 | 0.956 | 1.9 |
| OCCCBr [3-Bromo-1-propanol] | – | 0.865 | 0.896 | 0.988 | 0.976 |
| CCCOc1nn(C(=O)[N-]S(=O)(=O)c2ccccc2C(=O)OC)c(=O)n1C.[Na+] [Propoxycarbazone-sodium] | 1.17 | 1.21 | 1.03 | 0.975 | 1.2 |
| CCC(C)(C)c1ccc(O)cc1 [4-(2-Methylbutan-2-yl)phenol] | – | 0.874 | 0.809 | 0.795 | 0.442 |
| CC(C)(C)c1cc(C(C)(C)C)c(O)c(C(C)(C)C)c1 [2,4,6-Tris(tert-butyl)phenol] | – | 0.951 | 1.04 | 1.18 | 1.73 |
| CCOC(=O)c1ccccc1C(=O)OCC [Diethyl phthalate] | – | 0.834 | 0.893 | 0.976 | 1.05 |
| CC12CC1(C)C(=O)N(c1cc(Cl)cc(Cl)c1)C2=O (stereo not given) [Procymidone] | – | 0.813 | 1.07 | 1.07 | 1.27 |
| Cc1ccc([N+](=O)[O-])cc1N [2-Methyl-5-nitroaniline] | – | 1.11 | 1.21 | 1.15 | 0.978 |
| COc1cc(-c2ccc(N)c(OC)c2)ccc1N [3,3'-Dimethoxybenzidine] | – | 0.89 | 0.92 | 0.684 | 0.388 |
| CCCCOC(=O)c1ccccc1C(=O)OCc1ccccc1 [Benzyl butyl phthalate] | – | 1.05 | 1.23 | 1.28 | 1.04 |
| COc1cc(C=O)cc2c1[C@H](COC(N)=O)[C@]1(OC(C)=O)ON2C[C@H]2[C@@H]1N2C(C)=O | – | 0.566 | 0.0435 | 0.0233 | 0.0248 |
| N#Cc1c(Cl)cccc1Cl [Dichlobenil] | 0.873 | 0.853 | 1.03 | 0.992 | 1.96 |
| CCOC1Oc2ccc(OS(C)(=O)=O)cc2C1(C)C (stereo not given) [Ethofumesate] | 0.946 | 1.07 | 0.964 | 0.843 | 1.01 |
| CCC(=O)O[C@H]1CC[C@H]2[C@@H]3CCC4=CC(=O)CC[C@]4(C)[C@H]3CC[C@]12C [Testosterone propionate] | – | 0.869 | 0.772 | 0.878 | 1.11 |
| CC(c1ccc(O)cc1)(c1ccc(O)cc1)c1ccc(O)cc1 [4,4',4"-Ethane-1,1,1-triyltriphenol] | – | 0.468 | 0.58 | 0.509 | 0.0116 |
| O=C(Nc1ccccc1)c1ccccc1I [Benodanil] | – | 0.942 | 0.924 | 0.913 | 0.739 |
| Cc1nn(-c2cc(NS(C)(=O)=O)c(Cl)cc2Cl)c(=O)n1C(F)F [Sulfentrazone] | 1.01 | 1.05 | 0.889 | 1.04 | 1.21 |
| Cc1ccccc1N [2-Methylaniline] | – | 1.15 | 1.29 | 1.25 | 1.25 |
| Cc1cccc(N)c1N [2,3-Diaminotoluene] | – | 0.728 | 0.75 | 0.772 | 0.198 |
| COc1ccc(O)c(C(C)(C)C)c1 [2-tert-Butyl-4-methoxyphenol] | – | 0.947 | 0.971 | 1.22 | 1.03 |

| SMILES | Renilla luciferase signal (concentration: 0.01 uM) | Renilla luciferase signal (concentration: 0.1 uM) | Renilla luciferase signal (concentration: 1 uM) | Renilla luciferase signal (concentration: 10 uM) | Renilla luciferase signal (concentration: 100 uM) |
| --- | --- | --- | --- | --- | --- |
| CC(C)COC(=O)c1ccccc1C(=O)OCC(C)C [Diisobutyl phthalate] | – | 0.825 | 0.827 | 0.867 | 1.01 |
| C1=Cc2cccc3cccc1c23 [Acenaphthylene] | – | 0.739 | 0.666 | 0.684 | 0.683 |
| CCCCCOC(=O)c1ccccc1C(=O)OCCCCC [Dipentyl phthalate] | – | 0.95 | 0.861 | 0.91 | 1.18 |
| C[C@]12CCC(=O)C[C@@H]1CC[C@@H]1[C@@H]2CC[C@]2(C)[C@@H](O)CC[C@@H]12 [5alpha-Dihydrotestosterone] | – | 0.867 | 0.848 | 1 | 2.06 |
| CSC(C)(C)C=NO [Aldicarb oxime] | – | 1.13 | 1.06 | 1.24 | 1.09 |
| O=C(O)CNCP(=O)(O)O [Glyphosate] | 0.796 | 0.874 | 0.905 | 1.07 | 2.5 |
| Cc1ccn2nc(S(=O)(=O)Nc3c(F)cccc3F)nc2n1 [Flumetsulam] | 0.963 | 1.07 | 0.959 | 1.07 | 1.67 |
| CCOP(=S)(OCC)SCSP(=S)(OCC)OCC [Ethion] | – | 0.929 | 0.935 | 0.973 | 1.13 |
| Clc1ccc(C(c2ccc(Cl)cc2)C(Cl)(Cl)Cl)cc1 | – | 0.841 | 0.863 | 0.92 | 0.995 |
| CCCCN(CC)c1c([N+](=O)[O-])cc(C(F)(F)F)cc1[N+](=O)[O-] [Benfluralin] | 1.12 | 0.838 | 0.99 | 0.917 | 1.31 |
| Nc1nc(N)nc(NC2CC2)n1 [Cyromazine] | 1.1 | 0.889 | 0.95 | 1.05 | 1.86 |
| CCNc1nc(Cl)nc(NC(C)(C)C)n1 [Terbutylazine] | – | 0.934 | 1.02 | 0.978 | 0.981 |
| CCCCC(CC)COC(=O)c1ccc(C(=O)OCC(CC)CCCC)c(C(=O)OCC(CC)CCCC)c1 (stereo not given) [Tris(2-ethylhexyl) trimellitate] | – | 0.879 | 0.991 | 0.972 | 1.2 |
| CC1COC(Cn2cncn2)(c2ccc(Oc3ccc(Cl)cc3)cc2Cl)O1 (stereo not given) [Difenoconazole] | 1.03 | 1.07 | 0.923 | 0.485 | 0.152 |
| CC(C)N(C(=O)SCC(Cl)=C(Cl)Cl)C(C)C [Tri-allate] | 1.05 | 1.11 | 1.06 | 1.06 | 1.76 |
| CC(C)CCCCCCCOC(=O)c1ccccc1C(=O)OCCCCCCCC(C)C | – | 1.21 | 1.01 | 1.1 | 1.26 |
| COc1ccc(-c2ccccc2)cc1NNC(=O)OC(C)C [Bifenazate] | 1.24 | 1.21 | 1.11 | 1.06 | 0.851 |
| FC(F)C(F)(F)OCC(Cn1cncn1)c1ccc(Cl)cc1Cl (stereo not drawn) [Tetraconazole] | 1.01 | 1.09 | 0.957 | 0.997 | 0.0289 |
| CCC(C)(NC(=O)c1cc(Cl)c(C)c(Cl)c1)C(=O)CCl (stereo not given) [Zoxamide] | 1.25 | 1.05 | 0.961 | 0.117 | 0.0244 |
| CS/C(C)=N/OC(=O)N(C)SN(C)C(=O)O/N=C(\C)SC [Thiodicarb] | 1 | 0.646 | 0.895 | 0.91 | 0.0128 |
